Reference: PubChem BioAssay (NCATS)
Where “and” joins values, the source holds several entries; their conditions need not be identical. Identical values can stand only once. Records with an inconclusive call do not appear. A number with no mark means an inactive call. Calls of active or inactive are those of the source. Calls follow the shape of the dose curve; as a rule, active = well fitted activation curve with a large enough effect; inconclusive = small, poorly fitted or top-dose-only effect; inactive = no such curve, though single readings can be large or run the other way.

Each compound was assayed against Cellular tumor antigen p53 (Homo sapiens) (UniProt P04637) (assay: Primary qHTS for small molecule compounds that upregulate eGFP-tagged delta133p53alpha (in N-terminal) cells. (AID 2060322; also: nearly all actives have a fitted effect of over 75% in size;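 as to activation: series mostly up to about 56 µM; 0% = DMSO vehicle and 100% = reference activator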)). Conditions: NCI-H358 eGFP-delta133p53alpha fluorescence, 24 h; activation: active compounds read high.
Cellular tumor antigen p53 (Homo sapiens), sequence (P04637 whole entry, looked up): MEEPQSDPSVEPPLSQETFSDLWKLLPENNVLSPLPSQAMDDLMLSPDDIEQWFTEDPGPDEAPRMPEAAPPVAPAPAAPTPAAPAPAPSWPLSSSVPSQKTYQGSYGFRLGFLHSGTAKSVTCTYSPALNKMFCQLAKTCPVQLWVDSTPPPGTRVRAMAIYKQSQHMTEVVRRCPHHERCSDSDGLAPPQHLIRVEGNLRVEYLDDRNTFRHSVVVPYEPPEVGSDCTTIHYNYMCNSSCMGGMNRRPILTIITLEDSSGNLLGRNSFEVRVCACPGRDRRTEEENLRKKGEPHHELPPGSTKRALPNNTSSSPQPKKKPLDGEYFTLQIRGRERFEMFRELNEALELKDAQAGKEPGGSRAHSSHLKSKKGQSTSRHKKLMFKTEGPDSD
Procedure, shortened: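 NCI-H358 cells pre-induced 24 h with 10 ng/ml doxycycline to express N-terminal eGFP-delta133p53alpha, then dosed 24 h at 37C without doxycycline; fixed, Hoechst-stained, GFP intensity by laser scanning cytometry, normalized to DMSO (0%) and 57.5 uM 5-azacytidine (100%).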
Potency is read from the fitted curve at half-maximal effect.

SMILES	activation	Potency
Nc1ccc(C(=O)OCC(O)CO)cc1 (centres undefined)	6.21%	
OC[C@H]1O[C@@H](O[C@H]2[C@@H](O)[C@@](O)(CO)O[C@@H]2CO)[C@H](O)[C@@H](O)[C@@H]1O	0.771%	
CC(C)(C)C(=O)OCOC(=O)C1N2C(=O)CC2S(=O)(=O)C1(C)C (centres undefined)	3.95%	
Cc1nc2n(c(=O)c1CCN1CCC(C(=O)c3ccc(F)cc3)CC1)CCS2	23.2%	
O=[N+]([O-])c1cccc(S(=O)(=O)NCCNS(=O)(=O)c2cccc([N+](=O)[O-])c2)c1	24.3%	
C[C@H](CCC(=O)O)[C@H]1CC[C@H]2[C@@H]3[C@H](O)C[C@@H]4C[C@H](O)CC[C@]4(C)[C@@H]3CC[C@]12C	-19.5%	
COc1c(N2C[C@@H]3CCCN[C@@H]3C2)c(F)cc2c(=O)c(C(=O)O)cn(C3CC3)c12	4.18%	
N#CC(=C(N)Sc1ccccc1N)C(C#N)=C(N)Sc1ccccc1N		17.2 µM (active)
CCC(CN)=C(c1ccccc1)c1ccccc1	-4.18%	
CC(=C(CCOC(=O)C(C)C)SSC(CCOC(=O)C(C)C)=C(C)N(C=O)Cc1cnc(C)nc1N)N(C=O)Cc1cnc(C)nc1N	-4.18%	
O=C(O)c1ccccc1NCCc1ccccc1	-1.69%	
CCCNC(C)C(=O)Nc1c(C)csc1C(=O)OC (centres undefined)	-37.9%	
CCOCCOC(=O)/C=C/c1ccc(OC)cc1	-3.95%	
C[n+]1ccccc1/C=N/O	15.3%	
CC(C)(C)c1cc(C=O)cc(C(C)(C)C)c1O	-16.4%	
Cc1c(C(N)=O)cc([N+](=O)[O-])cc1[N+](=O)[O-]	-8.37%	
Cc1c(C(C)C)c(=O)n(-c2ccccc2)n1C	-13.4%	
O=C(c1ccc(F)cc1)C1CCN(CCn2c(=S)[nH]c3ccccc3c2=O)CC1	-8.47%	
CCCCCOC(=O)Nc1nc(=O)n([C@@H]2O[C@H](C)[C@@H](O)C2O)cc1F (some centres undefined)	-14.6%	
C[C@H](O)C(=O)Nc1c(I)c(C(=O)NC(CO)CO)c(I)c(C(=O)NC(CO)CO)c1I	10.9%	

SMILES	activation	Potency
CCCCOC(=O)CC(CC(=O)OCCCC)(OC(C)=O)C(=O)OCCCC	-31.1%	
COCC(=O)Nc1c(I)c(C(=O)NCC(O)CO)c(I)c(C(=O)N(C)CC(O)CO)c1I (centres undefined)	-4.18%	
OC(CCCN1CCCCC1)(c1ccccc1)c1ccccc1	-16.4%	
Cc1cc(C)nc(NS(=O)(=O)c2ccc(N)cc2)n1	24.3%	
CCCc1c(OCCCCc2nn[nH]n2)ccc(C(C)=O)c1O	-2.82%	
CC(=O)NCCCCCC(=O)O	0.837%	
Cc1cc(O)c2c(O)c3c(O)cccc3cc2c1	0.837%	
CCCCCCCCCCOc1cc2c(=O)c(C(=O)OCC)c[nH]c2cc1OCC	-12.6%	
CC(=O)OC[C@H]1O[C@@H](n2ncc(=O)[nH]c2=O)[C@H](OC(C)=O)[C@@H]1OC(C)=O	-7.53%	
Cc1cc(OI)c(C(C)C)cc1-c1cc(C(C)C)c(OI)cc1C	17.5%	
CCCCCCOc1ccccc1C(N)=O	8.47%	
CN1N=C(C(N)=O)CCC1=O	-6.21%	
Cc1ccc(O)c(-n2nc3ccccc3n2)c1	7.53%	
CCn1cc(C(=O)O)c(=O)c2cc(F)c(N3CCNCC3)nc21	-2.51% and 26.4%	
O=C(CS(=O)Cc1ccco1)NCC=CCOc1cc(CN2CCCCC2)ccn1 (centres undefined)	38.6%	
COc1ccc(CCC(C)=O)cc1	-5.86%	
CC(CN(C)C)C(C)(O)Cc1ccc(Cl)cc1 (centres undefined)	21.8%	
Cc1c(Nc2ncccc2C(=O)O)cccc1C(F)(F)F	-5.08%	
CC(C)(O)Cn1c(NC(=O)c2ccc(-c3cn[nH]c3)s2)nc2cc(CN3CCOCC3)ccc21		3.85 µM (active)
